In PubChem BioAssay (EPA / NIEHS):
Active and inactive are the calls of the source. How the source made its calls: active means hit-call score of the fitted dose curve at least 0.9, where 1 is the maximum; inactive means score below 0.9.

Assay: ATG_M_19_CIS: Attagene CIS-FACTORIAL HepG2 Assay for M19 Transcription Factor (Internal Marker) (AID 2282939)
Details: HepG2 Attagene CIS-FACTORIAL M19 internal marker reporter; actives raise or lower the signal
Procedure, shortened: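 Internal marker readout, fitted in both directions against DMSO, from HepG2 cells carrying transfected cis-element reporter constructs; RT-PCR and capillary electrophoresis of reporter mRNA after 24 h exposure.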
With NC(N)=NC(N)=NCCc1ccccc1 the outcome was “inactive”.
With CC/C=C\CCOC(=O)C(C)C the outcome was “inactive”.
With CC(C)=CCCC(C)=CC(=O)O the outcome was “inactive”.
In the case of CCC=C(C)C=O, the outcome was “inactive”.
With C=C1CC[C@H]2O[C@]2(C)CC[C@@H]2[C@@H]1CC2(C)C the outcome was “inactive”.
With CCC(=O)OC/C=C(\C)CCC=C(C)C the outcome was “inactive”.
For CCO[Si](CCC#N)(OCC)OCC, the outcome was “inactive”.
In the case of CC(C)(O)CCc1ccccc1, the outcome was “inactive”.
In the case of CC(=O)C1C(=O)C=C(C)OC1=O (configuration not stated), the outcome was “inactive”.
In the case of CCc1cccc(O)c1, the outcome was “inactive”.
In the case of CC(CO)(CO)[N+](=O)[O-], the outcome was “inactive”.
For C[C@H](CCC(=O)O)[C@H]1CC[C@H]2[C@@H]3CC[C@@H]4C[C@H](O)CC[C@]4(C)[C@H]3CC[C@]12C, the AC50 was 169 µM (active).
With CCC(C)(C)C1CCC(OC)CC1 (configuration not stated) the outcome was “inactive”.
With C=CC(=O)OCC(CO)(COC(=O)C=C)COC(=O)C=C the outcome was “inactive”.
For CN(C)c1ccc(C=O)cc1, the outcome was “inactive”.
For CC1=CCC(C(C)(C)O)CC1 (configuration not stated), the outcome was “inactive”.
For CC(=O)CC(=O)N(C)C, the outcome was “inactive”.
With CCCc1ccc(O)cc1 the outcome was “inactive”.
With C=C1CC/C=C(\C)CC[C@@H]2[C@@H]1CC2(C)C the outcome was “inactive”.
For C=CC(C)(CCC=C(C)C)OC(=O)CC (configuration not stated), the outcome was “inactive”.
In the case of CCCCCCCCCCOC(=O)c1ccccc1C(=O)OCCCCCCCC, the outcome was “inactive”.
For CC(O)COCC(C)O (configuration not stated), the outcome was “inactive”.
With O=C1CCCCCCCCCCCC(=O)OCCO1 the outcome was “inactive”.
For NC(=O)c1c(Cl)cccc1Cl, the outcome was “inactive”.
With c1ccc2c(c1)-c1ccc3ccc4cccc5cc-2c1c3c45 the outcome was “inactive”.
With CC1=C(C=O)C(C)(C)CCC1 the outcome was “inactive”.
In the case of CC(C)OB(OC(C)C)OC(C)C, the outcome was “inactive”.
